CYP2C19 activ – cytochrome P450 2C19 (human) activation. 96,000 tested, under 10 active. P33261. activation factor at 5 µM. AID 1025. recombinant CYP2C19, luciferin-H EGE luminescence; active compounds read high; 0 = fully inhibited enzyme, 1 = untreated enzyme;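 active = activation factor of at least 2 at 5 µM in the primary screen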;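 also: 0 = wells with 2.5 mM tranylcypromine and 1 = vehicle-only wells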
CYP2C9 act – activators of human CYP2C9 | 96,000 compounds, 1.4% hits | activation factor at 5 µM | P11712 | AID 1024 | recombinant CYP2C9, luciferin-H conversion, luminescence; active compounds read high; factor 1 = untreated enzyme, 0 = blocked;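 active = activation factor of 2 or more for CYP2C9 at a 5 µM dose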;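 also: 0 = sulfaphenazole-blocked wells and 1 = vehicle-only wells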
Target sequence (P11712 whole entry, looked up): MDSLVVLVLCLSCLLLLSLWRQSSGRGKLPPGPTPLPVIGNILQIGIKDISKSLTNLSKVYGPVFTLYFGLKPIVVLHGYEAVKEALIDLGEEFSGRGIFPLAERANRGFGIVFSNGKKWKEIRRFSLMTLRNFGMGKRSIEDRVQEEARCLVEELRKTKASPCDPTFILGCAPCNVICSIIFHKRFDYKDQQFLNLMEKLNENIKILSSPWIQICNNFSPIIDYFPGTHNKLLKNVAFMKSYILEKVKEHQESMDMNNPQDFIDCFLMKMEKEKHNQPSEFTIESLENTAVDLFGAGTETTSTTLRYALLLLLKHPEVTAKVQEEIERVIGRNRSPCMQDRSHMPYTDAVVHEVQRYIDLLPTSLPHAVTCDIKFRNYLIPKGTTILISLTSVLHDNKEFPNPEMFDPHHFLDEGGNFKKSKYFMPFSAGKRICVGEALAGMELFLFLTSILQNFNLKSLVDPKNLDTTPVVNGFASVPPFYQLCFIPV
sEH inh – inhibitors of human soluble epoxide hydrolase | P34913 | recombinant human sEH enzymatic activity assay | inhibition, % at 2 µM | 91,000 compounds, 0.34% hits | AID 707; in the data active = inhibition above about 80%
sEH activator – activators of human soluble epoxide hydrolase; purified human sEH enzymatic activity, activator screen; activation, % at 2 µM; 91,000 compounds, 0.04% hits; AID 717; in the data active = activation above about 37%
CYP2C9 inhib – inhibitors of human CYP2C9 | P11712 | CYP2C9 Supersomes, luciferin-H conversion, luminescence | inhibition, % at 5 µM | 96,000 compounds, 20% hits | AID 777;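 active = blocking of liver enzyme CYP2C9 beyond about 50% at 5 µM, limit read from the data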
CYP2C19 inh – inhibitors of human CYP2C19; P33261; CYP2C19 Supersomes, luciferin-H EGE luminescence, 30 min; inhibition, % at 5 µM; 96,000 compounds, 21% hits; AID 778;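 active = CYP2C19 inhibition above a set limit at 5 µM in the primary screen, cut at about 50% in these data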;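 also: plate controls were negative control wells for no effect and 2.5 mM tranylcypromine positive control for full effect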
Numbers without * were called inactive; nt = not tested or not shown. Sampled rows, rich in hits. Any-hit rate of the full collection: about 27%.

SMILES	CYP2C19 activ	CYP2C9 act	sEH inh	sEH activator	CYP2C9 inhib	CYP2C19 inh
O=C(CCSc1nnc2scc(-c3ccccc3)n12)NCc1ccc2c(c1)OCO2	0.6	0.5	-4.9	2.7	46.3	38.3
Cc1onc(-c2c(F)cccc2Cl)c1C(=O)NC1=NCCS1	0.5	0.3	nt	nt	67.2*	53.6*
O=C(CSCCO)Nc1cc(C(F)(F)F)ccc1Cl	0.8	1.4	2.2	-1.1	-37.5	16.9
c1ccc(-c2c[nH]c3[n+]2CCCCC3)cc1	0.5	1	7.5	-6.3	-4.2	54.9*
Cc1cc(C(=O)NCc2ccco2)cs1	0.5	0.5	nt	nt	47.8	48.6
CCOC(=O)C1=C(N)OC2=C(C(=O)CC(C)(C)C2)C1c1ccco1 (configuration not stated)	0.8	0.6	1.4	-1.2	35.5	20.9
CCOC(=O)N1CCN(S(=O)(=O)c2ccc(OC)c(Cl)c2)CC1	0	1.5	8.4	-5.6	-46.3	98.4*
Cc1cc(-c2nc3ncccc3o2)ccc1NC(=O)CC(C)C	0.9	0.7	-12.0	11.7	25.1	7.1
N#CC1=C(N)Oc2cc(N)ccc2C1c1ccc(F)cc1 (configuration not stated)	0.3	0.5	-9.4	6.2	50.2*	74.4*
O=C(O)c1ccc(NS(=O)(=O)/C=C/c2ccccc2)cc1	0.9	0.9	3.3	-1.6	5.0	6.0
CCOC(=O)c1nnn(-c2nonc2-n2cccc2)c1CCl	0.8	0.3	-6.6	6.2	68.2*	22.8
Nc1nnc(SCCOc2ccc(Br)cc2)s1	0.2	0.8	0.3	1.4	19.2	82.2*
O=C(c1cccc(F)c1)N1CCN(C2CCCCC2)CC1	0.9	1	-2.4	0.6	-0.1	12.1
c1ccc(CNCc2ccc3c(c2)OCO3)nc1	nt	nt	8.5	-8.2	nt	nt
CC1(C)CC(=O)c2cnc(NC(=O)C3CCCC3)nc2C1	0.7	0.6	-12.9	11.4	38.1	27.3
CC1=CC(C)(C)N(C(=O)c2ccccc2)c2ccccc21	0.7	0.9	16.8	-18.3	14.3	28.5
CCOC(=O)CSc1nc(N)c(C#N)c(-c2ccc(OCC)cc2)c1C#N	0.7	0.5	-3.5	2.1	45.5	28.0
CCOc1ccc(-c2nnc(-c3ccccc3)o2)cc1	nt	nt	10.8	-5.5	nt	nt
CCOC(=O)Nc1ccc2c(c1)N(C(=O)OCCN(C)C)c1ccccc1CC2	1	0.9	-4.0	3.7	5.7	-2.5
O=C(Nc1nc2c(s1)CCc1ccccc1-2)c1cccs1	0.9	1.1	-20.5	24.1	-7.5	8.9
COC(=O)c1cc(OC)c(OC)cc1NC(=S)N1CCN(Cc2ccccc2)CC1	0	0.6	-19.1	16.8	44.4	100.0*
CN(c1cccc(NC(=O)COc2ccc(Cl)cc2Cl)c1)S(C)(=O)=O	nt	nt	10.7	-10.7	nt	nt
CCOC(=O)c1c(-c2ccc(C)o2)csc1NC(=O)CSc1nnc(C)s1	0.1	0	-10.6	10.0	95.6*	87.9*
CCCc1nc(SCC(=O)N2CCc3ccccc32)c2c(C)c(C)sc2n1	0.8	0.2	6.7	-4.5	80.3*	21.9
C=CCSc1nc(C)c(CC(=O)OCC(C)C)c(=O)[nH]1	0.5	0.7	nt	nt	30.5	47.4
SMILES	CYP2C19 activ	CYP2C9 act	sEH inh	sEH activator	CYP2C9 inhib	CYP2C19 inh
COc1ccccc1CNC(=O)COC(=O)c1cnccn1	0.3	1	-4.9	2.9	4.3	67.2*
CCOc1ccccc1C1CC(c2ccc(F)cc2)Nc2nc(N)nn21 (configuration not stated)	0.3	0.8	-9.3	11.1	23.7	65.4*
Cc1nc2c3cc(Cl)ccc3n(CCN3CCCCC3)c2s1	0.6	0.7	-7.0	6.0	27.5	44.6
COc1ccc(CC(=O)NNC(=S)Nc2ccc(Br)cc2)cc1	0.6	0.5	18.1	-18.0	52.4*	41.7
COc1ccc(N2CCN(CCCNC(=O)CC3Oc4ccc(C)cc4NC3=O)CC2)cc1 (configuration not stated)	0.9	0.2	nt	nt	77.3*	12.8
COc1cccc(OCCn2c(C)c(/C=N/n3cnnc3)c3ccccc32)c1	0.4	0.6	4.9	-3.7	36.4	56.0*
CCCn1c2c(c(O)c(C(=O)Nc3ccc(OCC)cc3)c1=O)CCCC2	1	0.5	1.3	-1.1	52.4*	-1.8
CNC(=O)Nc1ccccc1NC(=O)NC	1.1	1.2	-1.6	3.7	-16.6	-8.2
O=C(OCc1ccc(F)cc1)c1ccc2c(c1)-c1ccccc1C2=O	1	0.9	-17.6	16.7	14.8	1.5
CCOC(=O)C(C)n1nc(/C=C/c2ccccc2)ccc1=O (configuration not stated)	0.7	0.3	10.7	-11.1	71.1*	28.3
O=C(Nc1ccccn1)c1cccs1	1.1	1.2	-4.5	5.5	-16.2	-12.5
Cc1ccc2nc3c(c(N)c2c1)CCN3c1ccccc1	0.3	0.7	-5.0	4.5	33.4	68.7*
CCOc1ccc(NC(=O)CSc2nc(C)c3c(c2C#N)CCCC3)cc1	1	1.1	18.9	-16.0	-8.3	4.2
O=C(CN1CCN(CC(=O)c2ccc(F)cc2)CC1)Nc1ccccc1Cl	0.7	0.8	5.1	-4.8	24.8	25.7
Cc1nc(Nc2ccc(S(N)(=O)=O)cc2)oc1C	1.1	1	-1.7	2.1	0.0	-11.3
O=C(Nc1ccc(Cl)cc1)c1cccs1	0.8	1	36.6	-37.8	-4.2	19.6
COC(=O)CN(c1cc(C(F)(F)F)ccc1Cl)S(C)(=O)=O	0.4	1	4.3	-4.8	1.6	55.6*
Cc1cc(NC(=O)CSc2nc(CCC3CCCC3)nc3ccccc23)no1	0.1	0.1	12.4	-10.0	90.3*	87.4*
CCOC(=O)C1CCN(C(=O)COc2ccc(Cl)cc2)CC1	0.6	0.9	4.1	-0.8	9.2	43.6
Cc1cc(C)n(Cc2ccc(Cl)c(Cl)c2)c(=O)c1S(=O)(=O)c1ccccc1	1	1.1	6.2	-5.2	-8.1	2.1
COC(=O)c1cc(=O)n(CCc2ccc(OC)cc2)c(=Nc2ccc(F)c(Cl)c2)s1	0.7	0.4	nt	nt	55.5*	27.5
O=C(CN1CCC(n2nnc3cc(F)ccc32)CC1)NCc1ccco1	0.7	0.7	5.0	-4.4	29.6	26.3
COc1ccc(CN2CCN(S(=O)(=O)c3ccc(F)cc3)CC2)cc1OC	1	1	nt	nt	-1.3	-0.7
